± gives the standard deviation of the averaged measurements.
Experiments:
Assay in all cases: cell proliferation (confluence) relative to DMSO control; higher = less growth inhibition
Settings in all cases: 5 uM; 6 d
[1] = tested on: BT549
Summary of the method: (§1)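 Plates with 384 wells were seeded with triple-negative breast cancer cell lines at 500 cells per well, and epigenetic chemical probes in DMSO were added once the cells had attached, at a final 5 μM for 6 d. Imaging used an IncuCyte ZOOM with a ×10 objective in phase-contrast, and analysis used Incucyte 2016 software. With four replicate wells per compound, confluence was normalised to wells holding DMSO alone.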

[2] = tested on: CAL120
Summary of the method: as §1

[3] = tested on: HCC1143
Summary of the method: as §1

[4] = tested on: HCC1395
Summary of the method: as §1

[5] = tested on: HCC153
Summary of the method: as §1

[6] = tested on: HCC1806
Summary of the method: as §1

[7] = tested on: HCC38
Summary of the method: as §1

[8] = tested on: HCC70
Summary of the method: as §1

[9] = tested on: Hs578-T
Summary of the method: as §1

[10] = tested on: MB157
Summary of the method: as §1

[11] = tested on: SUM149-PT
Summary of the method: as §1

[12] = tested on: SUM159-PT
Summary of the method: as §1

## O=C(NC[C@H](O)CN1CCc2ccccc2C1)c1ccnc(NC2CCC2)c1
[1]
  cell proliferation: 81.4 ± 7.7%
[2]
  cell proliferation: 90 ± 7.5%
[3]
  cell proliferation: 75.1 ± 4.7%
[4]
  cell proliferation: 99.47 ± 0.48%
[5]
  cell proliferation: 37.2 ± 9.6%
[6]
  cell proliferation: 37.5 ± 4.5%
[7]
  cell proliferation: 67.8 ± 1.2%
[8]
  cell proliferation: 95 ± 2%
[9]
  cell proliferation: 89.7 ± 4.3%
[10]
  cell proliferation: 66.5 ± 2.1%
[11]
  cell proliferation: 36.7 ± 2.9%
[12]
  cell proliferation: 99.876 ± 0.038%

## COc1ccccc1C(=O)Nc1cc2c(cc1N1CCCC1)n(C)c(=O)n2C
[1]
  cell proliferation: 97.6 ± 1.7%
[2]
  cell proliferation: 99.2 ± 0.47%
[3]
  cell proliferation: 98.3 ± 1.9%
[4]
  cell proliferation: 99.979 ± 0.014%
[5]
  cell proliferation: 62.3 ± 11%
[6]
  cell proliferation: 77.1 ± 7.8%
[7]
  cell proliferation: 99.66 ± 0.35%
[8]
  cell proliferation: 96.7 ± 3.5%
[9]
  cell proliferation: 98.42 ± 0.77%
[10]
  cell proliferation: 89.6 ± 12%
[11]
  cell proliferation: 63 ± 8.4%
[12]
  cell proliferation: 99.986 ± 0.0076%

## O=C(/C=C/N1C[C@H]2C[C@@H]1CN2c1ccccn1)c1ccccc1O
[1]
  cell proliferation: 99.79 ± 0.1%
[2]
  cell proliferation: 93.4 ± 2.2%
[3]
  cell proliferation: 99.25 ± 0.15%
[4]
  cell proliferation: 99.895 ± 0.019%
[5]
  cell proliferation: 87.8 ± 2.8%
[6]
  cell proliferation: 99.849 ± 0.052%
[7]
  cell proliferation: 99.917 ± 0.014%
[8]
  cell proliferation: 99.13 ± 0.33%
[9]
  cell proliferation: 98.15 ± 0.9%
[10]
  cell proliferation: 98.9 ± 1%
[11]
  cell proliferation: 29.1 ± 5.7%
[12]
  cell proliferation: 99.994 ± 0.0044%

## COc1cc(C#N)ccc1S(=O)(=O)Nc1ccc2c(c1)cc(C)c(=O)n2C
[1]
  cell proliferation: 98 ± 1.4%
[2]
  cell proliferation: 98.97 ± 0.3%
[3]
  cell proliferation: 97 ± 1.3%
[4]
  cell proliferation: 99.962 ± 0.051%
[5]
  cell proliferation: 54.9 ± 7.1%
[6]
  cell proliferation: 76.1 ± 12%
[7]
  cell proliferation: 98.81 ± 0.89%
[8]
  cell proliferation: 95.8 ± 5%
[9]
  cell proliferation: 97.33 ± 0.58%
[10]
  cell proliferation: 92.5 ± 6.8%
[11]
  cell proliferation: 59.5 ± 7.1%
[12]
  cell proliferation: 99.963 ± 0.039%

## CCCc1cc(C)n(C)c(=O)c1CN(C)C(=O)c1cc(-c2ccc(N3CCN(C(C)C)CC3)nc2)cc2c1cnn2C(C)C
[1]
  cell proliferation: 99.971 ± 0.015%
[2]
  cell proliferation: 93.4 ± 3.8%
[3]
  cell proliferation: 99.3 ± 0.59%
[4]
  cell proliferation: 99.983 ± 0.016%
[5]
  cell proliferation: 84.6 ± 3.8%
[6]
  cell proliferation: 99.889 ± 0.049%
[7]
  cell proliferation: 99.77 ± 0.13%
[8]
  cell proliferation: 97.3 ± 2.3%
[9]
  cell proliferation: 97.89 ± 0.81%
[10]
  cell proliferation: 87.5 ± 6.8%
[11]
  cell proliferation: 84.2 ± 10%
[12]
  cell proliferation: 99.997 ± 0.0012%

## CC(C)Oc1ccc(-c2c[nH]cc2CN(C)CCN)cc1
[1]
  cell proliferation: 90.4 ± 3.7%
[2]
  cell proliferation: 99.34 ± 0.54%
[3]
  cell proliferation: 97.6 ± 0.99%
[4]
  cell proliferation: 99.982 ± 0.016%
[5]
  cell proliferation: 59.3 ± 2.6%
[6]
  cell proliferation: 80.7 ± 11%
[7]
  cell proliferation: 99.56 ± 0.26%
[8]
  cell proliferation: 94.5 ± 2.1%
[9]
  cell proliferation: 95.4 ± 1.7%
[10]
  cell proliferation: 93.7 ± 4.8%
[11]
  cell proliferation: 67.6 ± 13%
[12]
  cell proliferation: 99.843 ± 0.074%

## CNCCN1CCC(OCc2ccccc2)CC1
[1]
  cell proliferation: 98.25 ± 0.81%
[2]
  cell proliferation: 97.25 ± 0.95%
[3]
  cell proliferation: 96.6 ± 1.6%
[4]
  cell proliferation: 99.984 ± 0.0095%
[5]
  cell proliferation: 60.3 ± 10%
[6]
  cell proliferation: 73.6 ± 7.1%
[7]
  cell proliferation: 99.63 ± 0.28%
[8]
  cell proliferation: 88.5 ± 12%
[9]
  cell proliferation: 97.85 ± 0.92%
[10]
  cell proliferation: 93.3 ± 5.4%
[11]
  cell proliferation: 72.8 ± 18%
[12]
  cell proliferation: 99.906 ± 0.052%

## O=C(NCC(=O)N1CCCC1)Nc1ccc2cnccc2c1
[1]
  cell proliferation: 97.4 ± 1.4%
[2]
  cell proliferation: 98.79 ± 0.98%
[3]
  cell proliferation: 97.5 ± 2%
[4]
  cell proliferation: 99.815 ± 0.096%
[5]
  cell proliferation: 63 ± 9.2%
[6]
  cell proliferation: 82.8 ± 2.7%
[7]
  cell proliferation: 99.873 ± 0.048%
[8]
  cell proliferation: 94.9 ± 5.1%
[9]
  cell proliferation: 96.4 ± 1.6%
[10]
  cell proliferation: 94.3 ± 5.8%
[11]
  cell proliferation: 76.9 ± 9.1%
[12]
  cell proliferation: 99.995 ± 0.0035%

## COc1ccc(CCc2nc3cc(-c4c(C)noc4C)ccc3n2C[C@H](C)N2CCOCC2)cc1Cl
[1]
  cell proliferation: 98.71 ± 0.76%
[2]
  cell proliferation: 99.636 ± 0.017%
[3]
  cell proliferation: 98.527 ± 0.086%
[4]
  cell proliferation: 99.941 ± 0.031%
[5]
  cell proliferation: 48.7 ± 1.4%
[6]
  cell proliferation: 82.67 ± 0.12%
[7]
  cell proliferation: 99.927 ± 0.017%
[8]
  cell proliferation: 99.75 ± 0.26%
[9]
  cell proliferation: 96.9 ± 1%
[10]
  cell proliferation: 90.6 ± 2.1%
[11]
  cell proliferation: 34.4 ± 3.4%
[12]
  cell proliferation: 99.994 ± 0.0041%

## CCOC(=O)CCNc1cc(N2CCc3ccccc3CC2)nc(-c2ccccn2)n1
[1]
  cell proliferation: 28.2 ± 3.8%
[2]
  cell proliferation: 22.3 ± 2.1%
[3]
  cell proliferation: 60.8 ± 4.6%
[4]
  cell proliferation: 40.6 ± 9.5%
[5]
  cell proliferation: 21.3 ± 3.7%
[6]
  cell proliferation: 27.9 ± 4.9%
[7]
  cell proliferation: 23.1 ± 5%
[8]
  cell proliferation: 66 ± 12%
[9]
  cell proliferation: 68.5 ± 11%
[10]
  cell proliferation: 33.6 ± 8.3%
[11]
  cell proliferation: 10.2 ± 3.8%
[12]
  cell proliferation: 94.72 ± 0.36%

## O=C([C@@H](Cc1cccc(C(F)(F)F)c1)NS(=O)(=O)c1cc(F)c2c(c1)CCNC2)N1CCCC1
[1]
  cell proliferation: 98.6 ± 1.6%
[2]
  cell proliferation: 97.2 ± 1.3%
[3]
  cell proliferation: 97.9 ± 1.8%
[4]
  cell proliferation: 99.978 ± 0.021%
[5]
  cell proliferation: 79.2 ± 12%
[6]
  cell proliferation: 86.9 ± 14%
[7]
  cell proliferation: 99.44 ± 0.59%
[8]
  cell proliferation: 96.1 ± 2.5%
[9]
  cell proliferation: 94.3 ± 4.3%
[10]
  cell proliferation: 82.3 ± 15%
[11]
  cell proliferation: 87.4 ± 7.1%
[12]
  cell proliferation: 99.992 ± 0.0088%

## CCN(C(=O)CO)[C@H]1CN(/C(=N\C#N)Nc2cccc(OC(F)F)c2)N=C1c1ccc(Cl)c(Cl)c1
[1]
  cell proliferation: 99.63 ± 0.31%
[2]
  cell proliferation: 90.8 ± 2.4%
[3]
  cell proliferation: 99.11 ± 0.44%
[4]
  cell proliferation: 99.957 ± 0.033%
[5]
  cell proliferation: 82.4 ± 4.8%
[6]
  cell proliferation: 99.79 ± 0.11%
[7]
  cell proliferation: 99.79 ± 0.12%
[8]
  cell proliferation: 90.8 ± 8.2%
[9]
  cell proliferation: 98.67 ± 0.29%
[10]
  cell proliferation: 78.6 ± 8.9%
[11]
  cell proliferation: 75.9 ± 10%
[12]
  cell proliferation: 99.999 ± 0.002%

## CC(C)N(CCCNC(=O)Nc1ccc(C(C)(C)C)cc1)C[C@H]1O[C@@H](n2cc(Br)c3c(N)ncnc32)[C@H](O)[C@@H]1O
[1]
  cell proliferation: 99.955 ± 0.014%
[2]
  cell proliferation: 98.5 ± 1.1%
[3]
  cell proliferation: 99.74 ± 0.16%
[4]
  cell proliferation: 99.977 ± 0.024%
[5]
  cell proliferation: 85.8 ± 4.9%
[6]
  cell proliferation: 99.862 ± 0.055%
[7]
  cell proliferation: 99.891 ± 0.042%
[8]
  cell proliferation: 93.6 ± 4.6%
[9]
  cell proliferation: 96.1 ± 1.3%
[10]
  cell proliferation: 89.1 ± 3.2%
[11]
  cell proliferation: 76 ± 6.9%
[12]
  cell proliferation: 99.997 ± 0.0024%

## CC(C)Oc1ccc(-c2c[nH]cc2CN(C)CCO)cc1
[1]
  cell proliferation: 97.58 ± 0.92%
[2]
  cell proliferation: 97.5 ± 1.6%
[3]
  cell proliferation: 96.98 ± 0.82%
[4]
  cell proliferation: 99.978 ± 0.011%
[5]
  cell proliferation: 61.5 ± 8.3%
[6]
  cell proliferation: 81.7 ± 3.2%
[7]
  cell proliferation: 99.55 ± 0.37%
[8]
  cell proliferation: 97.3 ± 1.8%
[9]
  cell proliferation: 97.16 ± 0.64%
[10]
  cell proliferation: 94.2 ± 3.9%
[11]
  cell proliferation: 74 ± 11%
[12]
  cell proliferation: 99.986 ± 0.014%

## CC[C@H](C)n1cc(C)c2c(C(=O)NCc3c(C)cc(C)[nH]c3=O)cc(-c3ccc(N4CCNCC4)nc3)cc21
[1]
  cell proliferation: 98.6 ± 2.6%
[2]
  cell proliferation: 91.6 ± 5.4%
[3]
  cell proliferation: 99.53 ± 0.32%
[4]
  cell proliferation: 99.996 ± 0.0038%
[5]
  cell proliferation: 87.9 ± 3.7%
[6]
  cell proliferation: 99.846 ± 0.034%
[7]
  cell proliferation: 99.825 ± 0.095%
[8]
  cell proliferation: 82 ± 8.6%
[9]
  cell proliferation: 97.8 ± 1.3%
[10]
  cell proliferation: 79.1 ± 14%
[11]
  cell proliferation: 90.3 ± 4.3%
[12]
  cell proliferation: 99.995 ± 0.00082%

## CCCc1cc(C)[nH]c(=O)c1CNC(=O)c1cc(-c2ccnc(N3CCN(C)CC3)c2)cc2c1cnn2C(C)C
[1]
  cell proliferation: 99.876 ± 0.081%
[2]
  cell proliferation: 94.6 ± 4%
[3]
  cell proliferation: 99.63 ± 0.27%
[4]
  cell proliferation: 99.992 ± 0.007%
[5]
  cell proliferation: 88.3 ± 2.3%
[6]
  cell proliferation: 99.64 ± 0.32%
[7]
  cell proliferation: 99.73 ± 0.33%
[8]
  cell proliferation: 97.6 ± 2.6%
[9]
  cell proliferation: 97.34 ± 0.48%
[10]
  cell proliferation: 95.1 ± 5.6%
[11]
  cell proliferation: 61.1 ± 10%
[12]
  cell proliferation: 99.976 ± 0.033%
